PriA SSB inh: K. pneumoniae PriA-SSBct interaction inhibition; AlphaScreen SSBct-PriA binding, biotinylated peptide; inhibition, % at 33 µM; 430,000 compounds, 0.6% hits; in the data active means inhibition mostly above about 37%, no sharp cut-off; inactive means mostly below about 20%
BoNT F protease: inhibitors of Botulinum neurotoxin F light chain protease. Multiplex microsphere protease cleavage assay, flow cytometry. inhibition, % at 10 µM. 360,000 compounds, 0.22% hits. AID 588497; in the data active means inhibition above about 35%, passing the limit was not always enough; inconclusive means no clear call, values can overlap the other calls
Autofluor counter: counter-screen for toxin protease inhibitors: compound fluorescence | 360,000 compounds, 3.1% hits | compound autofluorescence counterscreen, microsphere flow cytometry; active compounds read high | AID 624483 | fluorescence intensity (no concentration beside the values); in the data active means fluorescence intensity above about 16000; inconclusive means no clear call, values can overlap the other calls
Anthrax LF prot: blocks Bacillus anthracis lethal factor protease; multiplex microsphere protease cleavage assay, LF; inhibition, % at 10 µM; 360,000 compounds, 0.12% hits; AID 588501
Target sequence (P15917 whole entry, looked up): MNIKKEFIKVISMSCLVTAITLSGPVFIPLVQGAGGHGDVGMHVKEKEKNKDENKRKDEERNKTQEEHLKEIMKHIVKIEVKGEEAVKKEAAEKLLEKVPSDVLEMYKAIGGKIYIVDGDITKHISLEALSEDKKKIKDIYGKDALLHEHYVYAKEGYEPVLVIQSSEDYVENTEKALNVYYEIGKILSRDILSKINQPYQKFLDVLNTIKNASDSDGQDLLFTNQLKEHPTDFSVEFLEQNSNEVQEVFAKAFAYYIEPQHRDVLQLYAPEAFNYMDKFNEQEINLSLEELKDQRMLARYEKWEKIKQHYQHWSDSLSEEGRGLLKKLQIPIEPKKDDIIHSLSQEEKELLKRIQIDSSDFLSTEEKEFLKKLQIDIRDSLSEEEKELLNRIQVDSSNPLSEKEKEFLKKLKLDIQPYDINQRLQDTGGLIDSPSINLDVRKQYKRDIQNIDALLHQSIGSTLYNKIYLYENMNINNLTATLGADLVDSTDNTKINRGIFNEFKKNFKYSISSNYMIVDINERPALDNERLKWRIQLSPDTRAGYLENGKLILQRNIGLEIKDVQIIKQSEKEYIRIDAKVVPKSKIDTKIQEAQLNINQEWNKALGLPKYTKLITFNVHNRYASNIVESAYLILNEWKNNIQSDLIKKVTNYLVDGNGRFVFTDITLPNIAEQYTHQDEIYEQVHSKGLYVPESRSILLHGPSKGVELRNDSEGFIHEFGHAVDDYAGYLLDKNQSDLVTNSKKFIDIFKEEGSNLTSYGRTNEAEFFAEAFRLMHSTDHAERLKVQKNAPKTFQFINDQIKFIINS
BoNT-A LC inh2: blocks Botulinum neurotoxin A light chain protease; multiplex microsphere protease substrate cleavage, flow cytometry; inhibition, % at 10 µM; 360,000 compounds, 0.17% hits
Numbers stand for hits; ! = not confirmed by another sample. Most compounds without a hit are left out; they make up all but 3.1% or so of the library. Unless noted, no stated cut-off is given here; in the data, active means inhibition above about 30%; inconclusive means no clear call, values can overlap the other calls; inactive means below that.

`COc1ccc(CCNC(=O)c2ccccc2NC(=O)c2ccco2)cc1OC` gave PriA SSB inh inactive, BoNT F protease inactive, Autofluor counter inactive, Anthrax LF prot inactive and BoNT-A LC inh2 inactive.
`CC1CCN(S(=O)(=O)c2ccc(S(=O)(=O)NCC3COCCO3)cc2)CC1` (stereo unspecified) gave PriA SSB inh inactive, BoNT F protease inactive, Autofluor counter 23033, Anthrax LF prot inactive and BoNT-A LC inh2 inactive.
Screening CC(=O)Nc1ccc(Nc2ncnc3c2cnn3-c2ccccc2)cc1 returned PriA SSB inh inactive, BoNT F protease inactive, Autofluor counter 23123, Anthrax LF prot inactive and BoNT-A LC inh2 inconclusive.
For CN(Cc1nc2ccccc2c(=O)[nH]1)C(=O)c1ccc(S(=O)(=O)N(C)C)cc1 the results were PriA SSB inh inactive, BoNT F protease inactive, Autofluor counter 20390, Anthrax LF prot inactive and BoNT-A LC inh2 inactive.
`Cc1cc(C)cc(-n2nnc(C(=O)OCc3cccc(Cl)c3)c2C)c1` gave PriA SSB inh inactive.
For Cn1c(SCc2ccc(F)cc2)nnc1-c1ccccn1 the results were PriA SSB inh inactive, BoNT F protease inactive, Autofluor counter 23620, Anthrax LF prot inactive and BoNT-A LC inh2 inactive.
COC(=O)c1c(NC(=O)CCCC(=O)O)sc(C)c1C was read as PriA SSB inh inactive, BoNT F protease inactive, Autofluor counter inactive, Anthrax LF prot inactive and BoNT-A LC inh2 inactive.
Screening Cc1ccc(-c2noc(CN(C(=O)C34CC5CC(CC(C5)C3)C4)C(C)C)n2)cc1 returned PriA SSB inh inactive, BoNT F protease inactive, Autofluor counter 22906, Anthrax LF prot inactive and BoNT-A LC inh2 inactive.
Screening O=C(c1ccc(COc2ccccc2[N+](=O)[O-])o1)N1CCCCCC1 returned PriA SSB inh inactive, BoNT F protease inactive, Autofluor counter inactive, Anthrax LF prot inactive and BoNT-A LC inh2 inactive.
Cc1cc(C)n(-c2nc3ccccc3c(=O)n2OC2CCCCC2)n1 was read as PriA SSB inh inactive, BoNT F protease inactive, Autofluor counter inactive, Anthrax LF prot inactive and BoNT-A LC inh2 inactive.
Screening CCn1c(SCc2nc(-c3ccccc3)no2)nnc1-c1cccs1 returned PriA SSB inh inactive, BoNT F protease inactive, Autofluor counter inactive, Anthrax LF prot inactive and BoNT-A LC inh2 inactive.
`CN(C)CCCN(C(=O)c1ccc(S(=O)(=O)N2CCc3ccccc32)cc1)c1nc2ccc(F)cc2s1` gave PriA SSB inh 46.0!.
Screening Cc1n[nH]c(C)c1C(=O)CC1(O)C(=O)N(CCc2ccccc2)c2ccc(Br)cc21 (stereo unspecified) returned PriA SSB inh inactive, BoNT F protease inactive, Autofluor counter inactive, Anthrax LF prot inactive and BoNT-A LC inh2 inactive.
For NC(=NOC(=O)C1CCCCC1)c1cccnc1 the results were PriA SSB inh inactive.
CCOC(=O)C(CC)Sc1nnc2n1C(C)(C)Cc1ccccc1-2 (stereo unspecified) was read as PriA SSB inh inactive, BoNT F protease inactive, Autofluor counter inactive, Anthrax LF prot inactive and BoNT-A LC inh2 inactive.
`Cc1cc(-c2n[nH]c(=S)n2-c2ccccc2C)cs1` gave PriA SSB inh inactive, BoNT F protease inactive, Autofluor counter inactive, Anthrax LF prot inactive and BoNT-A LC inh2 inactive.
`COc1ccc(C2C(C#N)=C(N)Oc3c2oc(CO)cc3=O)c(OC)c1OC` (stereo unspecified) gave PriA SSB inh inactive, BoNT F protease inactive, Autofluor counter inconclusive, Anthrax LF prot inactive and BoNT-A LC inh2 inactive.
For CCOC(=O)c1ccccc1NC(=O)CSc1nnc(Cc2cccn2C)n1-c1ccc(F)cc1 the results were PriA SSB inh inactive, BoNT F protease inactive, Autofluor counter 23284, Anthrax LF prot inactive and BoNT-A LC inh2 inactive.
O=C(NNC(=O)c1ccccc1F)c1ccc(=O)n(Cc2ccccc2)c1 was read as PriA SSB inh inactive.
Screening CCN(CC)S(=O)(=O)c1ccc(Cl)c(NC(C)=O)c1 returned PriA SSB inh inactive, BoNT F protease inactive, Autofluor counter inactive, Anthrax LF prot inactive and BoNT-A LC inh2 inactive.
O=C(NCCn1ncc2c(N3CCN(c4ncccn4)CC3)ncnc21)C12CC3CC(CC(C3)C1)C2 was read as PriA SSB inh inactive.
Screening Cn1ncc2c(N3CCN(c4ccccc4F)CC3)ncnc21 returned PriA SSB inh inactive, BoNT F protease inactive, Autofluor counter 16585, Anthrax LF prot inactive and BoNT-A LC inh2 inconclusive.
O=C(N/N=C/c1ccccc1Cl)c1cccc(F)c1 was read as BoNT F protease inactive, Autofluor counter 16940, Anthrax LF prot inactive and BoNT-A LC inh2 inactive.
For CCCCn1c(SCC(=O)Nc2cc(C)on2)nc2c1c(=O)n(C)c(=O)n2C the results were PriA SSB inh inactive, BoNT F protease inactive, Autofluor counter inactive, Anthrax LF prot inactive and BoNT-A LC inh2 inactive.
`O=C(O)CCC(=O)OCC1CCCCC1` gave PriA SSB inh inactive, BoNT F protease inactive, Autofluor counter 19321, Anthrax LF prot inactive and BoNT-A LC inh2 inconclusive.
CCCCC(=O)Nc1ccc(C(=O)Nc2nnc(COC)s2)cc1 was read as PriA SSB inh inactive, BoNT F protease inactive, Autofluor counter 21834, Anthrax LF prot inactive and BoNT-A LC inh2 inactive.
Screening COCCCn1cnc2c(-c3ccccc3)cn(CC(=O)Nc3cccc(C(F)(F)F)c3)c2c1=O returned PriA SSB inh inactive.
For CC(=O)N1CCc2ccc(NC(=O)c3c(-c4ccccc4Cl)noc3C)cc2C1 the results were PriA SSB inh inactive.
`Cc1oncc1C(=O)N1CCC(c2ccc3c(c2)OCO3)C1` (stereo unspecified) gave PriA SSB inh inactive.
For CCCCCc1cc(=O)oc2c(C(CCN(CC)CC)c3ccc(N(C)C)cc3)c(OC)cc(OC)c12 (stereo unspecified) the results were PriA SSB inh 67, BoNT F protease inactive, Autofluor counter inactive, Anthrax LF prot inactive and BoNT-A LC inh2 inactive.
`COc1ccc(COc2ccsc2C(=O)Nc2ccc(Cl)cc2)cc1` gave PriA SSB inh inactive, BoNT F protease inactive, Autofluor counter 19044, Anthrax LF prot inactive and BoNT-A LC inh2 inactive.
For COc1ccc(NCc2nnc(SCC(=O)Nc3nc(-c4ccccc4)cs3)n2-c2ccccc2)cc1 the results were PriA SSB inh inactive, BoNT F protease inactive, Autofluor counter inactive, Anthrax LF prot inactive and BoNT-A LC inh2 inactive.
Screening CCOC(=O)C(C)C(C)=NNc1ccc([N+](=O)[O-])cc1[N+](=O)[O-] (stereo unspecified) returned PriA SSB inh 66.8.
For Cc1ncoc1C(=O)Nc1ccc(Oc2ccccc2)cc1 the results were PriA SSB inh inactive, BoNT F protease inactive, Autofluor counter 19937, Anthrax LF prot inactive and BoNT-A LC inh2 inactive.
Screening COc1ccc(C2C(C(C)=O)=C(O)C(=O)N2CCc2ccccc2)c(OC)c1 (stereo unspecified) returned PriA SSB inh inactive, BoNT F protease inactive, Autofluor counter 16192, Anthrax LF prot inactive and BoNT-A LC inh2 inactive.
For O=C(NN=C1CCC(=NNC(=O)c2ccccn2)CC1)c1ccccn1 the results were PriA SSB inh 85.4, BoNT F protease inactive, Autofluor counter inactive, Anthrax LF prot inactive and BoNT-A LC inh2 inactive.
Screening Brc1ccc(Cn2c(-c3cncs3)nc3ccccc32)cc1 returned PriA SSB inh inactive, BoNT F protease inactive, Autofluor counter inactive, Anthrax LF prot inactive and BoNT-A LC inh2 inactive.
`CC1=C(C(=O)Nc2cccnc2)C(c2cccnc2)n2nc(-c3cccs3)nc2N1` (stereo unspecified) gave PriA SSB inh inactive, BoNT F protease inactive, Autofluor counter inactive, Anthrax LF prot inactive and BoNT-A LC inh2 inactive.
COc1ccc2sc(NC(=O)CC(C)C)nc2c1 was read as PriA SSB inh inactive, BoNT F protease inactive, Autofluor counter 20332, Anthrax LF prot inactive and BoNT-A LC inh2 inactive.
For COC(=O)Nc1sccc1C(=O)Nc1sccc1C(=O)OC the results were PriA SSB inh inactive, BoNT F protease inactive, Autofluor counter inactive, Anthrax LF prot inactive and BoNT-A LC inh2 inactive.
CC1([N+](=O)[O-])COP(=O)(Nc2ccc(Cl)cc2)OC1 (stereo unspecified) was read as PriA SSB inh inactive, BoNT F protease inactive, Autofluor counter inactive, Anthrax LF prot inactive and BoNT-A LC inh2 inactive.
